Data: ChEMBL document CHEMBL4808148, “HDAC6 screening dataset using tau-based substrate in an enzymatic assay yields selective inhibitors and activators” (2021)
The campaign covered roughly 5,600 compounds. About 390 (7%) showed an effect of 50% or more. The full list was thinned out, with strong results kept by preference. Starred links: 1 amine or outer side, 2 acyl side, 3 side chain; linkers in the order of their positions; H or OH if unused. Positions of bridges follow the written chain, without caps; N, C: chain ends. Non-standard residues stand in square brackets, D forms with d. Residues, ends and D or L forms follow the SMILES beside them. Chains are numbered I, II in the order given. Actinocin(9to1) = Cc1c2oc3c(C)ccc(C(=O)[*:1])c3nc-2c(C(=O)[*:2])c(N)c1=O; NMeV = CN[C@H](C(=O)O)C(C)C; Sar = CNCC(=O)O

Key:
[1] = target: T1, Protein deacetylase HDAC6 (Homo sapiens) (UniProt Q9UBN7); settings: at 10 µM
T1 sequence (whole entry): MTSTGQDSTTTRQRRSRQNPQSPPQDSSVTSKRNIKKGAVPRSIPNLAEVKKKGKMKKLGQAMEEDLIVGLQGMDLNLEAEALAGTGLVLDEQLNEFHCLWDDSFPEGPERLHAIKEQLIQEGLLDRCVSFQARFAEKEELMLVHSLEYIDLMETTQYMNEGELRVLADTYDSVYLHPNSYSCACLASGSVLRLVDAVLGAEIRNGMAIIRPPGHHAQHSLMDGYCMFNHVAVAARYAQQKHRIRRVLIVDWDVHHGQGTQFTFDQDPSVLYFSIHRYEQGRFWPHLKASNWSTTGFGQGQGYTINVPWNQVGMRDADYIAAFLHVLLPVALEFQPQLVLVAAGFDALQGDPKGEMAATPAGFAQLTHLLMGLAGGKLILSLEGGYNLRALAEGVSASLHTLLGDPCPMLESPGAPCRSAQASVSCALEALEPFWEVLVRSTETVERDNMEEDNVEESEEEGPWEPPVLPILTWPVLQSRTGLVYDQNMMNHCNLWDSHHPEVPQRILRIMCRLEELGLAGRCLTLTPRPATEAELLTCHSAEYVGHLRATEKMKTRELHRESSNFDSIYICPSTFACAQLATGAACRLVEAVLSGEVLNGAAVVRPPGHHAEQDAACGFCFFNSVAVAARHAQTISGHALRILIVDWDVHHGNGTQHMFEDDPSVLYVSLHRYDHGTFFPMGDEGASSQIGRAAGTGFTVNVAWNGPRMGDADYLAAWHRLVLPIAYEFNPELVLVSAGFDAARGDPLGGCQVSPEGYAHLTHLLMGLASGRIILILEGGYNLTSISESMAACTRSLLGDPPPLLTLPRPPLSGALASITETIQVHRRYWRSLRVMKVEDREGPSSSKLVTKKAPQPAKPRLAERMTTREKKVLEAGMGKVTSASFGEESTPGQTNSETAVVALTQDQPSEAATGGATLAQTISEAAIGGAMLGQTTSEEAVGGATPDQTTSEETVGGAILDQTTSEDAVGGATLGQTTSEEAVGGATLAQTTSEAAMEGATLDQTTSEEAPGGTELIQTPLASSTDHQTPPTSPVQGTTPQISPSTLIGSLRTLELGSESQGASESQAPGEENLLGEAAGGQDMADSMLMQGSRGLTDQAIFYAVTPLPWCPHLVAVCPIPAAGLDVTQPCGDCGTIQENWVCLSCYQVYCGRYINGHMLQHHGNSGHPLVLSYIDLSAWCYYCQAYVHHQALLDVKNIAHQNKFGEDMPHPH

[2] = target: Protein deacetylase HDAC6 (Homo sapiens) (UniProt Q9UBN7); settings: at 10 µM; remark: listed apart in the source

Compound: Cc1c2oc3c(C)ccc(C(=O)N[C@@H]4C(=O)N[C@@H](C(C)C)C(=O)N5CCC[C@H]5C(=O)N(C)CC(=O)N(C)[C@@H](C(C)C)C(=O)O[C@@H]4C)c3nc-2c(C(=O)N[C@@H]2C(=O)N[C@@H](C(C)C)C(=O)N3CCC[C@H]3C(=O)N(C)CC(=O)N(C)[C@@H](C(C)C)C(=O)O[C@@H]2C)c(N)c1=O (I: TVP[Sar][NMeV] / II: TVP[Sar][NMeV]; ester I:1-I:C, II:1-II:C; linker I:N-II:N via Actinocin(9to1))
- inhibition [1]: 21%

Compound: O=C1Cc2c([nH]c3ccc(Br)cc23)-c2ccccc2N1
- inhibition [1]: 89.3%

Compound: O=c1cc(N2CCOCC2)oc2c(-c3cccc4c3sc3ccccc34)cccc12
- inhibition [1]: -7.08%

Compound: CCCn1c(=O)c2[nH]c(-c3cnn(Cc4cccc(C(F)(F)F)c4)c3)nc2n(CC)c1=O
- inhibition [1]: 101%

Compound: CCCCCNCC(N)=O
- inhibition [1]: 19.9%

Compound: C=CC(=O)c1ccc2ccccc2c1
- inhibition [1]: 20.7%

Compound: Oc1cccc(O)c1
- inhibition [1]: 1.38%

Compound: C[C@H](N)[C@H](O)c1cccc(O)c1
- inhibition [1]: 1.85%

Compound: Oc1ccc2ccccc2c1SSc1c(O)ccc2ccccc12
- inhibition [1]: 0.31%

Compound: Cc1ccc(-n2nc(C(C)(C)C)cc2NC(=O)Nc2ccc(OCCN3CCOCC3)c3ccccc23)cc1
- inhibition [1]: 71.1%

Compound: Nc1nc(-c2nn(Cc3ccccc3F)c3ncccc23)ncc1C1CC1
- inhibition [1]: 34.9%

Compound: N#CN=C(NCCCCCCOc1ccc(Cl)cc1)Nc1ccncc1
- inhibition [1]: -6.3%

Compound: O=C(NCCCCCCNC(=O)ON=C1CCCCC1)ON=C1CCCCC1
- inhibition [1]: 40.7%

Compound: CC(C(=O)O)c1ccc(N2Cc3ccccc3C2=O)cc1 (stereo unspecified)
- inhibition [1]: 94.7%

Compound: CHLOROPHYLLIDECOPPER COMPLEX SODIUM SALT, CHEMBL5308389
- inhibition [2]: 8.12%

Compound: Chlorophyllin (sodium copper salt), CHEMBL5308389
- inhibition [2]: 19.3%

Compound: COc1ccc(C(=O)c2ccccc2O)c(O)c1
- inhibition [1]: 8.93%

Compound: CCC(C)C(CC)C(N)=O (stereo unspecified)
- inhibition [1]: 2.6%

Compound: C[C@H]1[C@H](C)CC[C@]2(C(=O)O)CC[C@]3(C)C(=CC[C@@H]4[C@@]5(C)C[C@@H](O)[C@H](O)[C@@](C)(CO)[C@@H]5CC[C@]43C)[C@H]12
- inhibition [1]: -0.26%

Compound: Fc1ccc(CN2CCC(Nc3ccc(C(F)(F)F)nn3)CC2)cc1F
- inhibition [1]: 20.4%

Compound: S=C(NCCc1ccccn1)Nc1ccc(Br)cn1
- inhibition [1]: 8.48%

Compound: Nc1c2c(nc3ccccc13)CCCC2O (stereo unspecified)
- inhibition [1]: 7.55%

Compound: CCCCCCNC(=O)n1cc(F)c(=O)[nH]c1=O
- inhibition [1]: 5.48%

Compound: CCCc1ncc(C[n+]2ccccc2C)c(N)n1
- inhibition [1]: -5.17%

Compound: Nc1nc2cc(-c3ccc4ncc(C(=O)N5CCOCC5)n4c3)ccc2o1
- inhibition [1]: 17.8%

Compound: COc1cc2c(=O)c(-c3ccc(O)cc3)coc2cc1O
- inhibition [1]: 98.7%

Compound: CC(C)Oc1ccc(Cc2ccc(NC3=NCCN3)cc2)cc1
- inhibition [1]: 64%

Compound: Cc1cc(SCc2sc(-c3ccc(C(F)(F)F)cc3)nc2C)ccc1OCC(=O)O
- inhibition [1]: 46.6%

Compound: OCCN1CCN(CCCN2c3ccccc3Sc3ccc(Cl)cc32)CC1
- inhibition [1]: 36.5%

Compound: CCC(CC)(NC(=O)C(C)C)C(=O)N[C@@H](CCCNC(=N)N)C(=O)NC1(C(=O)NC(c2ccc(F)cc2)c2ccc(F)cc2)CCCC1
- inhibition [1]: 22%

Compound: COc1cc(/C=C/C(=O)CC(=O)/C=C/c2ccc(O)c(OC)c2)ccc1O
- inhibition [1]: 38.8%

Compound: COc1cc(C)c2c(Oc3cccc(C(F)(F)F)c3)c(OC)cc(NC(C)CCCN)c2n1 (stereo unspecified)
- inhibition [1]: 19.9%

Compound: BISMUTH SUBSALICYLATE, CHEMBL1120
- inhibition [2]: 12.2%

Compound: Oc1cccc(Nc2ncc(F)c(Nc3cccc(O)c3)n2)c1
- inhibition [1]: -0.51%

Compound: O=C(NCC1CCCCN1)c1cc(OCC(F)(F)F)ccc1OCC(F)(F)F (stereo unspecified)
- inhibition [1]: -2.24%

Compound: Nc1ccc(/N=N/c2ccccc2)c(N)n1
- inhibition [1]: 102%

Compound: CCCCc1ccc2[nH]c(NC(=O)OC)nc2c1
- inhibition [1]: 48%

Compound: C=CCSCC1Nc2cc(Cl)c(S(N)(=O)=O)cc2S(=O)(=O)N1 (stereo unspecified)
- inhibition [1]: 12%

Compound: CNCCC=C1c2ccccc2C=Cc2ccccc21
- inhibition [1]: 15.7%

Compound: CN(C)CC/C=C1\c2ccccc2CSc2ccccc21
- inhibition [1]: 33.1%

Compound: Cc1cnc(-c2ccccc2C(C)C)nc1NCc1ccc(-n2ccnn2)cc1
- inhibition [1]: 23.1%

Compound: CC(C)(C)c1cc(O)c(C(C)(C)C)cc1O
- inhibition [1]: 10.7%

Compound: CCN(CC)C(=S)S
- inhibition [1]: 13.4%

Compound: O=C1Cc2cc(CCN3CCN(c4nsc5ccccc45)CC3)c(Cl)cc2N1
- inhibition [1]: 11.8%

Compound: CS(=O)(=O)N1CCN(Cc2cc3nc(-c4cccc5[nH]ncc45)nc(N4CCOCC4)c3s2)CC1
- inhibition [1]: 11.1%

Compound: CC(=O)Oc1ccccc1C(=O)O
- inhibition [1]: 2.2%
